PubChem BioAssay (NCI)
About 83,000 compounds went through this panel and 20% of them were active in at least one assay; those are over-represented in the sample as a whole.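 Interpretation: 100, growth as untreated; towards 0, rising growth inhibition; 0, no net growth; 0 to -100, cell death. Compounds scoring below 10 were considered active.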 Unmarked numbers belong to inactive results. Active and inactive are the calls of the source.

What follows are molecules tested on MDA-MB-468 breast (assay: NCI-60 one-dose screen, 48 h (100 = growth as untreated, 0 = no growth, -100 = all killed)). Conditions: 10 µM unless noted.

Row | Structure (SMILES) | growth
1 | Cc1[nH]nc2ncc(C#Cc3cncc(C(=O)Nc4ccc(CN5CCN(C)CC5)c(C(F)(F)F)c4)c3)cc12 | 26.1%
2 | COc1ccc(-c2cc3c4c(nc5ccccc5c4c2)CC(c2cc(OC)c(OC)c(OC)c2)O3)cc1 (stereo not given) | 26.6%
3 | CC(C)c1cc(C(=O)O)c(O)c(C(C)C)c1.CC(C)c1cc(C(=O)O)c(O)c(C(C)C)c1.[Mn] | 120%
4 | CCC12OC(COc3ccccc3)CN1CCN2c1ccccc1 (stereo not given) | 97.4% [100 µM]
5 | CN1CCN(CCOc2ccc(-c3cnc4c(-c5ccccc5F)cnn4c3)cc2)CC1 | 45.6%
6 | C#CCNC(=S)N/N=C(\C)c1ccccn1 | -31.4% (active)
7 | O=C(CCN1C(=O)/C(=C/c2ccc(Cl)cc2)SC1=S)NCCCN1CCOCC1 | 100%
8 | O=[N+]([O-])c1cc(CCl)ccc1OCCBr | 92.4%
9 | O=C1CS/C(=N/c2nnc(-c3ccc(O)cc3)s2)N1 | 116%
10 | O=C(O)c1ccc(Nc2ncc3c(n2)-c2ccc(Cl)cc2C(c2c(F)cccc2F)=NC3)cc1 | 35%
11 | COc1ccc(-c2cnnc3c(-c4cccc(C(F)(F)F)c4)cnn23)cc1 | 77.6%
12 | CCCS(=O)(=O)Nc1cccc(Nc2ncnc3cc(NC(=O)CCl)ccc23)c1Cl | -41.8% (active)
13 | CC(C)NS(=O)(=O)c1cccc(-c2ccc3c(=O)n(CCCN)c4c(c3c2)C(=O)c2ccccc2-4)c1 | 111%
14 | N#Cc1c(-c2ccc(Cl)cc2)nc(SCc2ccc(F)cc2)nc1N1CCNCC1 | -62.5% (active)
15 | NC(N)=NS(=O)(=O)c1ccc(NC2=C(I)C(=O)c3ncccc3C2=O)cc1 | 94.1%
16 | c1ccc2[nH]c(-c3cc(-c4ccc5c(c4)OCO5)n[nH]3)nc2c1 | 51.2%
17 | CS(=O)(=O)Nc1ccc(-c2nn(-c3ccc(S(C)(=O)=O)cc3)cc2/C=C/C(=O)c2ccc(NC(=O)CO[N+](=O)[O-])cc2)cc1 | 95%
18 | CCN=c1cc2sc3cc(NCC)c(C)cc3nc-2cc1C | 30.7%
19 | CNc1cc2nc3cc(NC)c(C)cc3cc2cc1C | -11.5% (active)
20 | COC(=O)Nc1nc2ccc(C(=O)c3ccccc3N(C)C3COC3)cc2[nH]1 | 23.8%

Row | Structure (SMILES) | growth
21 | COC(=O)[C@H](Cc1cn(C)cn1)NC(=O)[C@H](Cc1c[nH]c2ccccc12)NC(=O)Nc1cc(C(F)(F)F)cc(C(F)(F)F)c1 | -75.7% [100 µM] (active)
22 | CCOC(=O)c1c2c(n(-c3ccc(C#N)cc3)c1-c1ccccc1)C=CCC2 | 88.9%
23 | O=[N+]([O-])c1ccc(S(=O)(=O)NN=C2CCCCC2)cc1 | 115%
24 | Cn1ccnc1C(=O)/C=C/c1ccc(CNC(=O)c2ccc(F)cc2)cc1 | -29.1% (active)
25 | O=C(CSc1nc2ccc([N+](=O)[O-])cc2[nH]1)Nc1cccc(Cl)c1 | -10.4% (active)
26 | NC(=O)NN=C(C1CC1)C1CC1 | 119%
27 | CS(=O)(=O)c1ccc(/C(=N/NC(N)=S)c2ccc(F)cc2)cc1 | 88.2%
28 | O=C(Nc1ccc(Cl)cc1F)c1cc(Cl)ccc1O | -20.2% (active)
29 | Brc1cc(-c2cc(-c3ccc4c(c3)OCCO4)[nH]n2)cs1 | 12%
30 | O=C(O)C(C(=O)O)c1cccc2ccccc12 | 101%
31 | Cc1ccc2c(n1)C(=O)C(Cl)=C(Nc1cccc(C(=O)OC(C)(C)C)c1)C2=O | -57.7% (active)
32 | Cc1ccc(C(SCC(N)C(=O)O)(c2ccccc2)c2ccc(C)cc2)cc1 (stereo not given) | -1.71% (active)
33 | CN1CCN(Cc2ccc(NC(=O)c3cncc(C#Cc4cncc5[nH]ncc45)c3)cc2C(F)(F)F)CC1 | 16.6%
34 | CN(C)CCCC(=O)Nc1ccc(Cn2nnc3c2C(=O)c2nnn(Cc4ccc(NC(=O)CCCN(C)C)cc4)c2C3=O)cc1 | -62.7% (active)
35 | COc1ccc(/C(=C2\O[C@@H]([C@H](O)CO)[C@H]3OC(C)(C)O[C@@H]23)c2cc(OC)c(OC)c(OC)c2)cc1O | 107%
36 | O=C(CSC(=S)N1CCCCC1)Nc1ccccc1 | 103%
37 | COc1cc(-c2n/c(=C\c3c(O)[nH]c4ccccc34)cc3c2=Nc2ccccc2-3)cc(OC)c1OC | 5.24% (active)
38 | Cc1c(C(N)=O)sc2nc(C)n(/N=c3\scc(-c4ccccc4)n3Cc3ccccc3)c(=O)c12 | 79.9%
39 | COc1cc(C(=O)c2cc(C(C)=O)c3c4ccccc4ccn23)cc(OC)c1OC | 42.1%
40 | O=C(NN(C(=O)c1ccccc1)c1cccs1)c1ccccc1 | 103%
